Source: PubChem BioAssay
Luciferase inh: firefly luciferase inhibition | 2.2% of 72,000 active | purified firefly luciferase, luminescence, 8 min | Potency, µM (top dose mostly 57.1 µM), usual class: inhibitors | P08659; note: nearly all actives have a fitted effect of over 40% in size
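Firefly luciferase (PKLight detection mix) with 10 uM ATP in pH 7.2 imidazole buffer (KCl, MgCl2, Tween 20, BSA). Compounds tested across a concentration series (qHTS). Luminescence read after 8 min at ambient temperature.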
TSHR ag: activates the human thyroid stimulating hormone receptor. Potency, µM (titrated, usually from 57.1 µM), usual class: activators. AID 926. 0.48% of 73,000 active. HEK293-CNG-TSHR cells (CNG channel as cAMP sensor), membrane potential dye, cAMP. P16473; active = well fitted activation curve with a large enough effect in the main read-out, with a control signal flat, not every such curve was filed as active; inconclusive = small, poorly fitted or top-dose-only effect, or a change in a side signal; inactive = no such curve, though single readings can be large or run the other way; reference of the percent scale not stated here;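 note: the control signal comes from parental cells without the receptor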
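cAMP rise detected as CNG-channel membrane depolarization by fluorescent dye (emission 590 nm), 30 min after compound, following 60 min dye loading containing 100 uM RO 20-1724 at room temperature. Cells: TSHR/CNG HEK 293, with parental CNG HEK 293 as control.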
ERK AVP inh: blocks ERK signaling stimulated by vasopressin; HEK293-V1b, vasopressin-stimulated pERK AlphaScreen; Potency, µM (series often up to 57.5 µM), actives largely listed as inhibitors; 0.99% of 72,000 active; AID 995; note: nearly all actives have a fitted effect of over 55% in size
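Phosphorylated ERK1/2 detected via AlphaScreen bead proximity in lysates of V1b-expressing HEK293 cells given 25 nM vasopressin for 5 min after 30 min compound exposure (37 °C). AC50 from Hill equation; basal DMSO 0%, vasopressin 100%.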
PK Bst: alters activity of Bacillus stearothermophilus pyruvate kinase. purified pyruvate kinase, luminescence ATP production; ribose 5-phosphate activator present at AC10. Potency, µM. 1.2% of 51,000 active. AID 361; in the data active = potency below about 11 µM; inconclusive = mostly about 12 µM to 25 µM;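 the screen sought inhibitors and activators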
HEK293 cAMP cs: raises cAMP in parental HEK293 cells, TSHR agonist counter-screen; parental HEK293 CNG cAMP sensor, membrane potential fluorescence; AID 938; Potency, µM (doses to about 57.1 µM), hits mostly activators; 2.5% of 73,000 active; note: nearly all actives have a fitted effect of over 55% in size
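Parental HEK 293 cells stably expressing a cAMP-gated CNG channel were loaded with membrane potential dye containing 100 uM RO 20-1724 for 60 min. Compound added for 30 min; depolarization read as fluorescence intensity at 590 nm.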
Tau fil binding: binds recombinant human tau filaments; recombinant tau filaments, thioflavin S fluorescence, 15 h; filaments grown with octadecylsulfate alongside compound; Potency, µM (series often up to 57.1 µM); 2% of 71,000 active;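 note: actives lower thioflavin S fluorescence by blocking filaments or displacing dye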
Target sequence (P10636 whole entry, looked up): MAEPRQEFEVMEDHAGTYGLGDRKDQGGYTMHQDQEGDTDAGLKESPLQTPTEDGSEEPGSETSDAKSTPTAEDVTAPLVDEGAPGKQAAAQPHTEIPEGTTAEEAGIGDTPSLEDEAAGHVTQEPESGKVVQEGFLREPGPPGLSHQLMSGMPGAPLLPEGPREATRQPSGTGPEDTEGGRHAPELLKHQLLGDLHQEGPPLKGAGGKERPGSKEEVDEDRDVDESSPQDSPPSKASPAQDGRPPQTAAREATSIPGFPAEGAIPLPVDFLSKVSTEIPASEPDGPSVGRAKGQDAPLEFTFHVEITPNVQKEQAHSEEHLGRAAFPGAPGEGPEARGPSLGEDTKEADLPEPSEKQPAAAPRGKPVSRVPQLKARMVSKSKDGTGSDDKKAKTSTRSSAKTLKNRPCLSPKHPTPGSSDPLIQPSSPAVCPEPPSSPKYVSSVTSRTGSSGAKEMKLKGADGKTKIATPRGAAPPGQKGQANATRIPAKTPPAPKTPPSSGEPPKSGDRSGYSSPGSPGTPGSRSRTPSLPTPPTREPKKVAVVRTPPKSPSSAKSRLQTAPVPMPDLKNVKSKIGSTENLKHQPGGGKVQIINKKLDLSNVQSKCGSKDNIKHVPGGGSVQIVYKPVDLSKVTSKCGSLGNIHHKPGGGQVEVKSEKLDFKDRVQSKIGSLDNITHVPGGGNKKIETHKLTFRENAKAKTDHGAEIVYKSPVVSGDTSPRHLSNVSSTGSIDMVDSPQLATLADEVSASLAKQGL
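Assay mix: 1 uM His-tagged tau, 30 uM sodium octadecylsulfate, thioflavine S dye in HEPES/NaCl/DTT buffer. Compound is added prior to the inducer. Fluorescence after 15 h at 37 C.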
A number is an active result; - = inactive; ? = inconclusive; . = no result given; [ ] = remark or other dose. A selection: hits, their analogues and other compounds. The true share with any hit is near 7.2%. Unless noted, calls come from the whole dose curve; as a rule, active = well fitted curve in the direction sought with a large enough effect; inconclusive = small, poorly fitted or top-dose-only effect, or another doubt; inactive = no such curve, though single readings can be large; an effect the other way counts as inactive or inconclusive.

SMILES | Luciferase inh | TSHR ag | ERK AVP inh | PK Bst | HEK293 cAMP cs | Tau fil binding
c1coc(CNc2ncnc3sc4c(c23)CCCCC4)c1 | - | ? | - | . | 25µM | -
CCc1ccc(C2CC(c3ccccc3Cl)Nc3nc(N)nn32)cc1 (stereo not given) | - | - | - | . | - | 20µM
O=C(NCCO)c1ccc2[nH]c3c(c2c1)CCCC3 | 16µM | - | - | . | - | -
CN(C)CC(=O)c1ccc(-c2ccccc2)cc1 | - | - | - | . | - | 25µM
Nc1c(C(=O)NCc2ccco2)nnn1Cc1ccccc1 | - | ? | - | - | ? | -
CC1(C)CC(=O)c2c(noc2-c2ccccc2)C1 | - | - | - | - | - | -
CNc1oc(-c2ccc(OCc3ccccc3)cc2)nc1C#N | - | - | - | - | - | -
Cc1cc(C(=O)Nc2cc(C)n(Cc3ccc(Cl)cc3)n2)no1 | - | - | - | - | - | -
CCN(CC)CCCC(C)n1c(-c2ccccc2)nc2c(N(CCOC)CCOC)nc(C)nc21 (stereo not given) | . | ? | - | . | ? | -
Cc1nn(-c2nc3ccccc3s2)c(N)c1-c1ccc(Cl)cc1 | - | - | - | 7.8 | - | -
CCOC(=O)c1ccc(-n2[nH]c(-c3ccccc3)cc2=O)cc1 | - | - | - | - | - | 16µM
COc1ccc(C(C(O)C(=O)c2c[nH]c3ccccc23)N2CCN(c3ccc(OC)cc3)CC2)cc1 (stereo not given) | - | -[11.4 µM] | - | - | - | 12.6µM
COCCn1c(=O)c(CCc2ccccc2)nc2cnc(Oc3ccccc3)nc21 | -[11.4 µM] | ? | - | . | 25µM | -
COc1cccc(-c2nc(=S)c3c(n2Cc2ccco2)CCCC3)c1 | - | ? | - | - | ? | 15.8µM
COc1cccc(NC(=O)CSc2nnc(-c3cc(-c4ccccn4)nc4ccccc34)o2)c1 | - | - | - | - | - | 25µM
Cn1c(=O)c2c(ncn2C[C@@H](O)CO)n(C)c1=O | - | - | - | . | - | -
CCCCCCCC/C=C\CCCCCCCC(=O)N[C@@H](CO)Cc1ccc(O)cc1 | - | - | - | . | - | -
CN(Cc1ccco1)c1ncnc2ccc(-c3ccoc3)cc12 | -[2.29 µM] | ? | - | . | 16µM | -
CC(C)Sc1nc(NCc2ccco2)c2c3c(sc2n1)COC(C)(C)C3 | - | - | - | - | - | -
OC/C=C/c1ccc(O)c(O)c1 | . | . | - | . | . | .
N#Cc1nc(-c2ccc(OCc3ccccc3)cc2)oc1NCc1ccco1 | - | - | - | . | - | -
COc1ccc2nc(SCC(=O)N(C)C3CCCCC3)c(C#N)cc2c1 | - | ? | - | - | 25µM | -
CCOC(=O)c1c(C)[nH]c(C(=O)Nc2ccc3c(c2)OCO3)c1C | 13µM | - | - | - | - | -
NC(=O)c1cc(-c2ccccc2)sc1NC(=O)Cc1ccc(S(=O)(=O)N2CCOCC2)s1 | - | - | - | - | - | 7.94µM
CCCc1cc(C(N)=O)c(NC(=O)c2ccoc2C)s1 | - | - | - | . | - | -
SMILES | Luciferase inh | TSHR ag | ERK AVP inh | PK Bst | HEK293 cAMP cs | Tau fil binding
Cc1nc2ccccc2n1-c1nc(-c2ccco2)cc(C(F)(F)F)n1 | - | ? | - | - | 3.16µM | -
Cc1ccc(-c2cccc(NC(=O)C3C(C(=O)O)[C@@H]4C=C[C@H]3C4)c2)o1 (stereo not given in full) | - | - | - | 5.7 | - | ?
O=c1ccc2c(o1)/C(=C/C=C(Cl)Cl)CCC2 | - | -[11.4 µM] | - | . | -[11.4 µM] | 2µM
CCN(CC)S(=O)(=O)c1cccc(-c2nnc(SCC#N)n2Cc2ccccc2)c1 | - | ? | - | - | ? | -
CC(=O)c1ccc(O)c(CN(C2CCCCC2)C2CCCCC2)c1O | -[11.4 µM] | -[11.4 µM] | -[11.5 µM] | . | -[11.4 µM] | -[11.4 µM]
S=C([S-])NCCNC(=S)[S-].[Zn+2] | . | - | - | . | - | -
c1ccc(-c2cc(-c3cc(-c4ccccn4)[nH]n3)n[nH]2)nc1 | -[11.4 µM] | -[11.4 µM] | -[11.5 µM] | . | -[11.4 µM] | -[11.4 µM]
COc1cccc2[nH]c3c(N4CCCCC4)ncnc3c12 | ? | - | 20µM | . | - | -
CC(C)c1ccc(CNc2ccc(N3CCOCC3)cc2)cc1 | - | - | ? | - | - | 25µM
N#Cc1nc(COc2ccc(Br)cc2)oc1N1CCN(Cc2ccccc2)CC1 | - | . | . | - | . | .
